# Results published in PubChem BioAssay (NCATS).
# Records with an inconclusive call do not appear. Where a call stands in place of a potency, no number is given. Values without a mark were called inactive. Activity calls are given as the source filed them. The call rests on the fitted dose curve; in most records, active means well fitted inhibition curve with a large enough effect; inconclusive means small, poorly fitted or top-dose-only effect; inactive means flat fitted curve, though single readings scatter.
# Assays:
# [1] = qHTS profiling for inhibitors of Plasmodium falciparum proliferation (AID 504749); further: nearly all actives have a fitted effect of over 60% in size; details: P. falciparum in erythrocytes, SYBR Green DNA, 72 h, at 28.7 µM (top of the series)
# In short: (§1)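 SYBR Green fluorescence of parasite DNA, read after lysis and overnight dark incubation, measured growth over 72 h in erythrocyte culture at 0.3% parasitemia and 2.5% hematocrit. Data normalised to DMSO and 0.29 uM artemisinin, with plate-drift correction.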
# [2] = tested on: 3D7; assay: as above; details: P. falciparum in erythrocytes, SYBR Green DNA, 72 h; series mostly up to 28.7 µM
# In short: as §1
# [3] = tested on: 7G8; assay: as above; details: P. falciparum in erythrocytes, SYBR Green DNA, 72 h; series mostly up to 28.7 µM
# In short: as §1
# [4] = tested on: AA1029; assay: as above; details: P. falciparum in erythrocytes, SYBR Green DNA, 72 h; series mostly up to 28.7 µM
# In short: as §1
# [5] = tested on: AS120; assay: as above; details: P. falciparum in erythrocytes, SYBR Green DNA, 72 h; series mostly up to 28.7 µM
# In short: as §1
# [6] = tested on: ATS95; assay: as above; details: P. falciparum in erythrocytes, SYBR Green DNA, 72 h; series mostly up to 28.7 µM
# In short: as §1
# [7] = tested on: C2A; assay: as above; details: P. falciparum in erythrocytes, SYBR Green DNA, 72 h; series mostly up to 28.7 µM
# In short: as §1
# [8] = tested on: CP185; assay: as above; details: P. falciparum in erythrocytes, SYBR Green DNA, 72 h; series mostly up to 28.7 µM
# In short: as §1
# [9] = tested on: ATS189; assay: as above; details: P. falciparum in erythrocytes, SYBR Green DNA, 72 h; series mostly up to 28.7 µM
# In short: as §1
# Potency means the concentration at half of the fitted maximal effect.
SMILES,"activity, negative = inhibition ([1]; parasite line A) [%]","activity, negative = inhibition ([1]; parasite line B) [%]",Potency [2],Potency [3],Potency [4],Potency [5],Potency [6],Potency [7],Potency [8],Potency [9]
CCCCCCCCCCCCCCCCO,1.6,8.58,inactive,inactive,inactive,inactive,inactive,inactive,inactive,
CN(Cc1ccc(C(C)(C)C)cc1)Cc1cccc2ccccc12,-10,-26.9,inactive,11.2 µM (active),inactive,inactive,,inactive,inactive,inactive
CCCN(CCC)S(=O)(=O)c1ccc(C(=O)O)cc1,12.1,6,inactive,inactive,inactive,inactive,inactive,inactive,inactive,inactive
COP(=O)(OC)OC(c1ccc(Cl)cc1)P(=O)(OC)OC (stereo not drawn),10.6,-3.59,inactive,inactive,inactive,inactive,inactive,inactive,inactive,inactive
O=C(NCCc1c[nH]c2ccccc12)c1cccnc1,0.138,13.6,inactive,inactive,inactive,inactive,inactive,inactive,inactive,inactive
